The text below walks through data of PubChem BioAssay AID1778 (Sanford-Burnham Center for Chemical Genomics, 2009).

The whole screen tested about 290,000 compounds, of which about 260 (0.09%) were called active. Shown is part of a subset that was picked to be rich in actives. Results with a measured potency or affinity are listed apart. Values without a mark were called inactive. Rule as the data show it: active = inhibition above about 50%; inactive = the rest.

Sequence of Kappa-type opioid receptor (Homo sapiens) (P41145 whole entry, looked up): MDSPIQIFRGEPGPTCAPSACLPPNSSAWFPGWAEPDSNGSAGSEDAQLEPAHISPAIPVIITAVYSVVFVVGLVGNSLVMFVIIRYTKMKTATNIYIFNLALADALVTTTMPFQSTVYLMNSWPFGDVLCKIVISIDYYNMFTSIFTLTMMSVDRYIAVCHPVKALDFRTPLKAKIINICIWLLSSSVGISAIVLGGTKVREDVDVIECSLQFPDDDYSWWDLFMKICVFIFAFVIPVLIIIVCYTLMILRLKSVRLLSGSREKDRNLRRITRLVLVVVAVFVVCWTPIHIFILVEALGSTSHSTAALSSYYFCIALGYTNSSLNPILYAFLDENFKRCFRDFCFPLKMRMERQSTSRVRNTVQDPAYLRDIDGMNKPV

The assay addresses Kappa-type opioid receptor (Homo sapiens) (UniProt P41145). The assay can be described thus: KOR antagonists, beta-arrestin recruitment, cell-based, luminescence, uHTS (AID 1778). The following applies: antagonist mode, hits give high values; at 10 µM unless noted. A general note: Recruitment of arrestin is a read-out of receptor activation apart from second messengers.
As for `COc1ccc(N(CC(=O)Nc2ccc(S(=O)(=O)N3CCOCC3)cc2)S(=O)(=O)c2ccccc2)cc1`, the inhibition is -0.6%.
As for `CCOc1ccc(/C=C2\SC(=S)N(C(C(=O)O)c3ccccc3)C2=O)cc1OC` (configuration not stated), the inhibition is 9.7%.
For the compound `CSC(=S)N/N=C(\C)c1ccc(Br)cc1`, the inhibition was 46.1%.
`CC(=O)/C(=N\Nc1cccc(Cl)c1)Sc1cccc2cccnc12`: the inhibition was 9.1%.
Turning to `CCO/C(=C/c1sc2ccc(OC)cc2[n+]1CCCS(=O)(=O)[O-])CC`, the inhibition is 2.7%.
Consider `N#C/C(=C\c1ccco1)C(=O)Nn1cnnc1`, for which the inhibition is 1%.
Take `COCCSc1nnc(NC(=O)CSc2ccccc2)s1`: the inhibition is -18.1%.
With `O=C(Nc1nnc(-c2ccco2)o1)c1ccc2ccccc2c1`, the inhibition was 89.7% (active).
Take `COc1ccc(CC(=O)Nc2ccc(OC)nc2)cc1`: the inhibition is 35.7%.
As to `O=S(=O)(NCCc1ccccc1)c1ccc(-n2cnnn2)cc1`, the inhibition was -7.2%.
In the case of `CCN(CC)C(=O)Oc1ccc(Cl)c2cccnc12` it was 16.1% [at 20 µM]; in that of `CCc1nnc(NC(=O)c2ccc3ccccc3n2)s1`, 0.1%.
For `O=C(CCN1C(=O)[C@@H]2Cc3ccccc3CN2C1=O)N[C@H](Cc1ccccc1)C(=O)O`, the inhibition was -10% [at 20 µM].
Turning to `Nc1n[nH]c2cc(=O)n(-c3ccc(Cl)cc3)nc12`, the inhibition is -68.5% [at 20 µM].
`O=C(NNC1=Nc2ccccc2SC1)c1ccccc1F`: the inhibition was 10.4%.
`CC(C)C(C(=O)NC(C)(C)C)N1C(=O)c2ccccc2C1=O` (configuration not stated): the inhibition is -6.7%.
In the case of `CC(=O)O[C@@H]1[C@H]2[C@@H](C[C@@H](C)[C@@H]3C=CC(=O)[C@@]13C)OC(=O)[C@@H]2C`, the inhibition was 23.9%.
For `O=C(Nc1cccc(C(F)(F)F)c1)Oc1ccc(Cl)c2cccnc12`, the inhibition is 65.4% (active).
Take `COc1ccc(CN(C(=O)/C=C/C(=O)c2ccc(OC)cc2O)C(C(=O)NC2CCCCC2)c2ccncc2)cc1` (configuration not stated): the inhibition is 8.2%.
In the case of `CC1(C)CC(=O)C(N=Nc2cccc(S(=O)(=O)N3CCOCC3)c2)=C(O)C1` it was -0.5%; in that of `Cc1[nH][nH]c(=O)c1C(c1c(C)[nH][nH]c1=O)c1cn(Cc2ccccc2Cl)c2ccccc12`, -4%; in that of `O=C(Oc1ccc(Cl)c2cccnc12)c1cccc([N+](=O)[O-])c1`, -2.7%.

As usually defined, the inhibition is the change of the read-out against control, counted positive when it falls.
